Our source for the composite z-score, z-score and composite Z-score values is PubChem BioAssay.

The source made the active and inactive calls.

The subject of assay [1] is Human papillomavirus type 1a protein E7 (residues 44-93). The assay can be described thus: HPV1a E7 fragment binders on microarrays, primary screen, biochemical, small-molecule microarray, residues 44-93, 635 nm fluorescence (AID 1108).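 Also: E7 fragment applied at 1 µg/mL in TBST for 1 h at 4 C; score combines spot fluorescence with its signal to noise ratio.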 Particulars: small-molecule microarray binding, fluorescence 635 nm; higher = more signal.
Assay [2] in a line: modulators of HCV replicon luciferase signal, primary screen, HCV replication inhibitor project, Huh7 cells, luciferase reporter (AID 1109).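 Also: huh7 hepatoma cells harbouring a luciferase neomycin HCV replicon reporter; luciferase luminescence as measure of HCV replicon replication; test concentration not given here.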 As to conditions: 48 h, higher = more signal. Background: A replicon is a self-replicating genome or part of one, used to study replication in cells.
The target of assay [3] is Left-right determination factor 2 (Homo sapiens) (UniProt O00292). The assay can be described thus: LEFTY2 binders on small-molecule microarrays, primary screen, biochemical, small-molecule microarray, 635 nm fluorescence scan (AID 1110). As to conditions: LEFTY2 binding, higher = more signal.
Assay [4] addresses Calmodulin-1 (Homo sapiens) (UniProt P0DP23). The assay can be described thus: CALM1 binders on microarrays, EGTA buffer, profiling panel, biochemical, small-molecule microarray, Cy5-labelled CALM1 (AID 1111).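 Also: labelled calmodulin applied in Tris saline Tween buffer holding calcium plus EGTA and DTT.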 Particulars: Cy5-CALM1 binding fluorescence, higher = more signal.
Assay [5] shares this target. The assay is described as follows: calcium-bound CALM1 binders on microarrays, profiling panel, artefact control for SMM control-protein annotation, biochemical, small-molecule microarray, Cy5-labelled CALM1, plus calcium (AID 1112).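 Also: score merges spot fluorescence with signal to noise from triplicate slides.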 Particulars: Cy5-CALM1 binding fluorescence, higher = more signal.
The nature of assay [6]: small-molecule microarray binders of probe aWnt5a, primary screen, biochemical, biotinylated probe, 635/667 nm fluorescence (AID 1113).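 Also: score merges 667 nm fluorescence intensity with signal-to-noise per printed feature.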 Particulars: higher = more signal.
Assay [7] is described as follows: small-molecule microarray binders of probe aShh, primary screen, biochemical, biotinylated probe, 635/667 nm fluorescence (AID 1114).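 Also: probe is biotin-labelled aShh protein from a stem cell growth factor screen; measures binding of labelled protein to compounds printed on the slide; score merges feature fluorescence at 667 nm with signal-to-noise.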 As to conditions: higher = more signal.
Assay [8] in a line: small-molecule microarray binders of probe aNog, primary screen, biochemical, biotinylated probe, 635/667 nm fluorescence (AID 1115).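 Also: probe is biotinylated aNog protein used at 0.15 µg/mL for 1 h at 4 C; z-score combines 667 nm fluorescence of each spot with its signal to noise.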 Particulars: higher = more signal.
The target in assay [9] is Torsin-1A-interacting protein 1 (Homo sapiens) (UniProt Q5JTV8). The assay can be described thus: LAP1 binders from COS7 cell lysate, primary screen, small-molecule microarray, 635/667 nm fluorescence (AID 1116). Particulars: COS7-hLAP1 lysate binding, 635 nm fluorescence, higher = more signal.
The target in assay [10] is Alpha-bungarotoxin (Bungarus multicinctus) (UniProt P60615). The assay can be described thus: alpha-bungarotoxin binders on microarray, profiling panel, artefact control for SMM control protein annotation, biochemical, small-molecule microarray, Alexa647 label, 635/667 nm fluorescence (AID 1117). Particulars: alpha-BTX-A647 binding fluorescence, higher = more signal.
The next assay has as its target Albumin (Bos taurus) (UniProt P02769). The assay can be described thus: bovine serum albumin binders on microarray, profiling panel, artefact control for SMM control protein annotation, biochemical, small-molecule microarray, Alexa647 label, 635/667 nm fluorescence (AID 1118).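 Also: score merges 667 nm emission intensity and signal-to-noise per printed compound spot.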 As to conditions: BSA-A647 binding, fluorescence 635 nm, higher = more signal.
Assay [11] in a line: small-molecule microarray binders of probe aXIP, primary screen, biochemical, NeuroSMM set, 635/667 nm fluorescence (AID 1119).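 Also: probe is the protein aXip251-270 applied at 1 µg/mL to compound-printed slides; binding of probe to printed compounds measured as 667 nm fluorescence plus signal to noise.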 Particulars: higher = more signal, called active from +8 up or from −8 down.
Assay [12] can be described thus: small-molecule binders of probe aNOTCH3, primary screen, biochemical, small-molecule microarray, 635/667 nm fluorescence (AID 1120).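 Also: probe is a biotin-tagged antibody raised against NOTCH3 rather than NOTCH3 protein; score merges spot fluorescence near 667 nm with spot signal to noise.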 Particulars: higher = more signal.
A short description of assay [13]: small-molecule binders of probe aNOTCH2, primary screen, biochemical, small-molecule microarray, 635/667 nm fluorescence (AID 1121).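 Also: score merges feature fluorescence read at 667 nm with its signal to noise.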 Particulars: higher = more signal.
Assay [14] deals with Carbonic anhydrase 2 (Homo sapiens) (UniProt P00918). The assay can be described thus: CAII small-molecule binders, profiling panel, biochemical, small-molecule microarray, Alexa647-labelled CAII (AID 1122). As to conditions: CAII-A647 binding fluorescence, higher = more signal.
Assay [15] can be described thus: COS7 lysate on small-molecule microarray, probe aHis, 635 nm (AID 1123).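 Also: z-score combines 667nm fluorescence intensity with signal-to-noise per printed compound spot.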 Particulars: COS7 cell lysate, fluorescence, higher = more signal.
Assay [16] can be described thus: compound binding in COS7 lysate, probe aLAP1, primary screen, cell lysate, small-molecule microarray (AID 1124).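 Also: lysate comes from COS7 cells expressing LAP1 and is applied at 0.3 µg/mL; score merges spot fluorescence near 667 nm with signal-to-noise over triplicate slides.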 Particulars: probe aLAP1, fluorescence, higher = more signal.
The next assay relates to Sam68 (KHDRBS1). The assay can be described thus: Sam68 small-molecule binders, primary screen, biochemical, small-molecule microarray, 635 nm fluorescence (AID 1125).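 Also: score merges 667 nm channel intensity with signal to noise over triplicate slides.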 As to conditions: small-molecule microarray binding, higher = more signal.
Assay [17] concerns Chordin-like protein 2 (CHRDL2). The assay is described as follows: CHRDL2 small-molecule binders, primary screen, biochemical, small-molecule microarray, 635 nm fluorescence (AID 1126).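 Also: printed compound slides probed with Chrdl2 protein at 4 µg/mL for 1 h at 4 C; score merges 667 nm emission intensity with signal to noise over three replicate slides.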 Particulars: small-molecule microarray binding, fluorescence 635 nm; higher = more signal.
Assay [18] addresses Concanavalin-A (Canavalia ensiformis) (UniProt P02866). The assay can be described thus: ConA small-molecule binders, primary screen, artefact control for SMM control protein annotation, biochemical, small-molecule microarray, Alexa647 label, 635 nm (AID 1127).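 Also: z combines 667 nm emission intensity with signal-to-noise across three replicate slides.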 Particulars: ConA-A647 binding fluorescence, higher = more signal.

Sequence of Left-right determination factor 2 (Homo sapiens) (O00292 whole entry, looked up): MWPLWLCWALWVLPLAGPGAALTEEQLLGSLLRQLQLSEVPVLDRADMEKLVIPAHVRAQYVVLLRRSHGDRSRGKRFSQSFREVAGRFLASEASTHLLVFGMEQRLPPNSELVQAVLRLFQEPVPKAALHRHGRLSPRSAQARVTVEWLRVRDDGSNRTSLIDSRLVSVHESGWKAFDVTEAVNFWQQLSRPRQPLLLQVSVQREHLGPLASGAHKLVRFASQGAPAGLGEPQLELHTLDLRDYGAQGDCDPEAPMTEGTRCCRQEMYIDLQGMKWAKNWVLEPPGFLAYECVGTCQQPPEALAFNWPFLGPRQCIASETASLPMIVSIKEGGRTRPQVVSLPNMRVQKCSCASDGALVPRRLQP
Sequence of Concanavalin-A (Canavalia ensiformis) (P02866 whole entry, looked up): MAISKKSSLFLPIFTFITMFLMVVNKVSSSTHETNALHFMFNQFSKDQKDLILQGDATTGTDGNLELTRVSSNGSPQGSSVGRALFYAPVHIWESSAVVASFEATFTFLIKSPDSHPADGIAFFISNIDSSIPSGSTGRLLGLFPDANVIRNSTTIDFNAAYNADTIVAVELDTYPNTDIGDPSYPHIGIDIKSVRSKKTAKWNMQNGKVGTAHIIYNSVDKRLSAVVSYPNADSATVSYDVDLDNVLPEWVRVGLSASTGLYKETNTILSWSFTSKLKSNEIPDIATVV
Sequence of Albumin (Bos taurus) (P02769 whole entry, looked up): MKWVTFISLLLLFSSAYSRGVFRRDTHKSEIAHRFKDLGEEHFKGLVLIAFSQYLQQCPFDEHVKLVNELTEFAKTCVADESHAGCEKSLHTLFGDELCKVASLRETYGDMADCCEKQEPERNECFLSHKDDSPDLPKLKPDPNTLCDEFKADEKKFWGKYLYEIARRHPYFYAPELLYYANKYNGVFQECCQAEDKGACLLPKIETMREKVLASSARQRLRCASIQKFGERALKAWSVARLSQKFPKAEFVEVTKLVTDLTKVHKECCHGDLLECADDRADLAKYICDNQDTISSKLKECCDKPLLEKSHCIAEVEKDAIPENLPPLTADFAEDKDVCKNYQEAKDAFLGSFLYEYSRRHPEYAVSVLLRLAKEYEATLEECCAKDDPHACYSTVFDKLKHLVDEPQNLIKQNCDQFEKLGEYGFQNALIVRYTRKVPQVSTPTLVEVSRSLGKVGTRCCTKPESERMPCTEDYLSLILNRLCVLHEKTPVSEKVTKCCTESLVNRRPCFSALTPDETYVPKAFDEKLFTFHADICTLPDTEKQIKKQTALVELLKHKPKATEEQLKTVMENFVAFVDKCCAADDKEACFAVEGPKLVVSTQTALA
Sequence of Alpha-bungarotoxin (Bungarus multicinctus) (P60615 whole entry, looked up): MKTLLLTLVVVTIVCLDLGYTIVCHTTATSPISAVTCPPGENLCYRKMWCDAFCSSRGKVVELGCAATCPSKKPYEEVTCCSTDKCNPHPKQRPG
Sequence of Torsin-1A-interacting protein 1 (Homo sapiens) (Q5JTV8 whole entry, looked up): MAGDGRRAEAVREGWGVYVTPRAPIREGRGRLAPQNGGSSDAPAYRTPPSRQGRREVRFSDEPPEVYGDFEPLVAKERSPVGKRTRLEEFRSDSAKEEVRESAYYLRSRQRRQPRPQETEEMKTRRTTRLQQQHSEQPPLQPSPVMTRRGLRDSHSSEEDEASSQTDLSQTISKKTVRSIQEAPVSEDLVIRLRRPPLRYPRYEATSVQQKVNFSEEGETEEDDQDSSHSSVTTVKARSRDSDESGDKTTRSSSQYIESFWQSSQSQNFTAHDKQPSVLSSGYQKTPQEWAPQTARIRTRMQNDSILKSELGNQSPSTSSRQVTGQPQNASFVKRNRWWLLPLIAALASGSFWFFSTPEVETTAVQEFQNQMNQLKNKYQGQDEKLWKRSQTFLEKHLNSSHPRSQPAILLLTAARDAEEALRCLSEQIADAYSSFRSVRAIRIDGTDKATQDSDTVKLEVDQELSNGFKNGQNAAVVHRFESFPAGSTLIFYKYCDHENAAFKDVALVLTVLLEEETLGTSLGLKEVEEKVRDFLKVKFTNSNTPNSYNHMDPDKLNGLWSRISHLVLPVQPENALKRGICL

Consider `COCCOC(=O)N1C(=O)[C@@]2(c3ccccc31)[C@H](C(=O)N1CCc3cc(OC)c(OC)cc3C1)[C@H]1C(=O)O[C@H](c3ccccc3)[C@H](c3ccccc3)N1[C@@H]2c1ccc(O)cc1`, for which the composite z-score is 1.13 in assay [1]; 0.337 in assay [3]; 1.38 in assay [4]; 0.116 in assay [5]; -0.0125 in assay [6]; -0.0769 in assay [7]. Besides, the composite z-score in assay [8] was 0.511; in assay [9] it was 1.94; in [10], 1.65; in the assay with Albumin (Bos taurus), 0.795; in [12], -0.0072; in [13] it was 0.0129. Further, the composite z-score in assay [14] turned out to be 0.424; in assay [15], 2.19; in assay [16] it was 0.808; in the assay with Sam68 (KHDRBS1), 1.31; in assay [17], 0.628; in assay [18], 1.17. In assay [2], the z-score is -0.515. The composite Z-score in assay [11] was 0.27 (inactive).

`NC(=O)[C@@]1(Cc2ccccc2)N=C(c2ccc(OCCCO)cc2)O[C@H]1c1ccccc1`: the composite z-score was -1.02 in [1]; -0.949 in assay [3]; 1.19 in assay [4]; 1.2 in assay [5]; -0.11 in assay [6]; 0.629 in [7]. Moreover, the composite z-score in assay [8] is 1.06; in [9] it was 3.1; in assay [10] it was -0.387; with Albumin (Bos taurus), 0.852; in [12], 0.0276; in assay [13] it was 0.0247. Besides, the composite z-score in assay [14] was 0.721; in assay [15], 3.05; in [16], 0.593; in the assay on Sam68 (KHDRBS1) it was 0.572; in assay [17], -0.643; in assay [18] it was 0.737. Besides, the z-score in assay [2] was -0.605. Further, in [11], the composite Z-score was 0.546 (inactive).

On to `O=C1NC(=O)C2C1C=CC(C(O)C1CC=CCC1)N2Nc1ccccn1` (stereo not given), for which the composite z-score was -0.643 in assay [1]; 0.571 in [3]; -0.282 in assay [4]; -0.589 in assay [5]; -0.0643 in assay [6]; -0.147 in assay [7]. The composite z-score in assay [8] was -0.0852; in assay [9] it was 1.22; in [10] it was -0.29; in the assay with Albumin (Bos taurus), -0.459; in assay [12] it was 0.137; in [13] it was -0.0272. Moreover, the composite z-score in [14] was 0.79; in [15], 0.793; in assay [16] it was 0.643; in the assay on Sam68 (KHDRBS1), 0.231; in assay [17] it was 1.05; in assay [18], 0.497. In addition, the z-score in assay [2] was -0.268. Besides, the composite Z-score in assay [11] is 0.945 (inactive).

For the compound `O=C1NC(=O)C2C1C=CC(C(O)c1ccc(I)cc1)N2Nc1ccccn1` (stereo not given), the composite z-score is -0.409 in [1]; 0.379 in [3]; 0.532 in assay [4]; 0.267 in [5]; 0.0136 in assay [6]; 0.282 in assay [7]. Also, the composite z-score in assay [8] is 0.0403; in assay [9], -0.593; in assay [10], 0.636; in the assay with Albumin (Bos taurus), 0.898; in assay [12], -0.0677; in assay [13] it was -0.0026. The composite z-score in assay [14] is 0.819; in [15], 2.35; in assay [16], 1.48; in the assay with Sam68 (KHDRBS1), -0.302; in [17] it was 0.37; in assay [18], 0.445. Further, in [2], the z-score is -0.533. Besides, the composite Z-score in assay [11] is 0.369 (inactive).

With `COc1ccc(C(O)C2C=CC3C(=O)N(C)C(=O)C3N2N(c2ccccc2)c2ccccc2)c2ccccc12` (stereo not given), the composite z-score was -0.452 in [1]; 0.0468 in assay [3]; -0.078 in [4]; -0.511 in [5]; 0.0328 in assay [6]; -0.0011 in assay [7]. Moreover, the composite z-score was 0.0984 in assay [8]; 1.68 in assay [9]; 0.429 in assay [10]; -0.111 in the assay with Albumin (Bos taurus); 0.237 in assay [12]; -0.0017 in assay [13]. The composite z-score in assay [14] was 0.677; in [15], -0.198; in assay [16], 0.976; with Sam68 (KHDRBS1), -0.481; in assay [17], 0.776; in assay [18], 0.369. The compound also displayed a z-score in assay [2] of 0.352. In assay [11], the composite Z-score was 1.39 (inactive).

Take `C=C(CCCC)/C(=C/C[C@@H](OC(C)=O)c1ccccc1OCCO)c1cc(C(=O)OC)ccc1OC`: the composite z-score in assay [1] is 0.129; in [3], -0.346; in assay [4] it was -0.421; in assay [5], -0.798; in assay [6] it was -0.124; in [7], -0.0769. In addition, the composite z-score in assay [8] was 0.0459; in assay [9], -0.107; in assay [10] it was 1.15; in the assay with Albumin (Bos taurus) it was 0.056; in [12] it was -0.0947; in assay [13], -0.103. Further, the composite z-score was 0.402 in assay [14]; 0.0769 in [15]; 0.0978 in assay [16]; 0.166 with Sam68 (KHDRBS1); -0.354 in assay [17]; -0.544 in [18]. The compound also gave a z-score in assay [2] of -2.13. Besides, the composite Z-score in assay [11] is -0.737 (inactive).
